Hits are enriched below; roughly 3.2% of the tested compounds scored in any of these assays.
BRCT PPI green = inhibitors of human BRCA1 BRCT-phosphoprotein interaction (green fluorophore). AID 875. hit rate 0.05% among 75,000. BRCA1 BRCT-phosphopeptide binding, green fluorescence polarization. Potency, µM (doses to about 76.9 µM), for the others: at the top dose activity change, negative = inhibition, usual class: inhibitors;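 further: potency means the concentration at half of the fitted maximal effect; plate controls were peptide without protein for full effect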
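Fluorescence polarization: His-tagged BRCT (~35 kDa BRCA1 C-terminus, 250 nM) bound to 100 nM fluorescein-labeled phosphorylated 10-aa BACH1 peptide, pH 7.3 phosphate buffer with DTT and Tween 20. Compounds incubated 12 min at room temperature; inhibition read as lowered polarization.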
YjeE inh = inhibitors of E. coli YjeE (TsaE) | purified YjeE enzyme, qHTS inhibition assay | Potency, µM | AID 605 | hit rate 0.05% among 71,000 | P0AF67
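Purified YjeE (10 uM) with BODIPY Texas Red-labeled ADP probe (2 uM); compounds pin-transferred, 15 min at room temperature. Binding inhibition read as decreased fluorescence polarization; ADP titration as control.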
HEK293 cAMP ctrl = parental HEK293 cAMP activation (counter-screen); hit rate 2.5% among 73,000; Potency, µM (highest dose often 57.1 µM), for inactives: top-dose activation, usual class: activators; parental HEK293 CNG cAMP sensor, membrane potential fluorescence; further: potency means the concentration at half of the fitted maximal effect; % of control where 0% means no effect; nearly all actives have a fitted effect of over 55% in size
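Parental HEK 293 cells stably expressing a cAMP-gated CNG channel were loaded with membrane potential dye containing 100 uM RO 20-1724 for 60 min. Compound added for 30 min; depolarization read as fluorescence intensity at 590 nm.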
BRCT inh red = disrupts BRCA1 BRCT binding to phosphoprotein, red fluorophore readout | Potency, µM (series often up to 76.9 µM), inactives show at the highest dose activity change, negative = inhibition, actives largely listed as inhibitors | BRCT-phosphopeptide binding, red fluorescence polarization | hit rate 0.03% among 75,000 | P38398 | AID 892; further: on the % scale 0 is the no-effect control and ±100 the full control effect
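Rhodamine-labelled pBACH1 10-mer (100 nM) bound to BRCT domain (100 nM) at pH 7.3; compounds incubated 12 min room temperature, polarization read. Free peptide defines full inhibition; unlabelled decapeptide titrated as control.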
TSHR agonist = TSH receptor (human) agonism. hit rate 0.48% among 73,000. AID 926. HEK293-CNG-TSHR cells (CNG channel as cAMP sensor), membrane potential dye, cAMP. Potency, µM (series often up to 57.1 µM), without a hit: top-dose activation, most hits filed as activators. P16473; active means well fitted activation curve with a large enough effect in the main read-out, with a control signal flat, not every such curve was filed as active; inconclusive means small, poorly fitted or top-dose-only effect, or a change in a side signal; inactive means no such curve, though single readings can be large or run the other way; % of control where 0% means no effect;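 further: the control signal comes from parental cells without the receptor; potency means the concentration at half of the fitted maximal effect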
Target sequence (P16473 whole entry, looked up): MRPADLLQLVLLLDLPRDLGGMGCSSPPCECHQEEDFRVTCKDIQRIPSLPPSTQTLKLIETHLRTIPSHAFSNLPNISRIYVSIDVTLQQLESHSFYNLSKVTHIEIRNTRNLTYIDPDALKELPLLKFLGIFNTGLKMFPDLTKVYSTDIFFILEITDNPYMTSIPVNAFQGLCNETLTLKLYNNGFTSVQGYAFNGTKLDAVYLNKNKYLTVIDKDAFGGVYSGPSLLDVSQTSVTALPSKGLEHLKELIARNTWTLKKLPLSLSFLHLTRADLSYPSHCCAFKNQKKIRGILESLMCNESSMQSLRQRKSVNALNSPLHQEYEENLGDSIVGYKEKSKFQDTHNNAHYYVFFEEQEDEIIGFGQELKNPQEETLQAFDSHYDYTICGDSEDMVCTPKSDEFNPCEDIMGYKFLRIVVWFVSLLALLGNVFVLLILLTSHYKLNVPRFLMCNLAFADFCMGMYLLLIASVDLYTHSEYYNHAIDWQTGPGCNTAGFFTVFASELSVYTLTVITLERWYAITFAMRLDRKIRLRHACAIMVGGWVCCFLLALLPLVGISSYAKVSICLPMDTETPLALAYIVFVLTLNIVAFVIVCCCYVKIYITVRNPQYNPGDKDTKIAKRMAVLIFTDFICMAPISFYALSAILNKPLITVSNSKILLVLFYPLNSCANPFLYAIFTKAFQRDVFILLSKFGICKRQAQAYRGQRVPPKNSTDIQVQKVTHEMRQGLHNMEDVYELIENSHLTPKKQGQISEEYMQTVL
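HEK 293 cells stably expressing TSHR and a modified CNG channel, with CNG-only parental cells as counterscreen, were preloaded 60 min at room temperature with membrane potential dye containing 100 uM RO 20-1724. Compound exposure was 30 min, and depolarization was read as fluorescence at 590 nm.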
Pol III holo inh = DNA polymerase III holoenzyme inhibition. reconstituted DNA polymerase III holoenzyme replication, biochemical. Potency, µM (series often up to 57.1 µM), inactives show at the highest dose activity change, negative = inhibition. hit rate 0.25% among 71,000; further: potency means the concentration at half of the fitted maximal effect; on the % scale 0 is the no-effect control and ±100 the full control effect
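Reconstituted *E. coli* holoenzyme (0.35 nM Pol III, 1 nM beta, 154 nM SSB, 2 nM primase) was preincubated with compound for 15 min at RT. Synthesis on 1.4 nM ssM13Gori ran 35 min, then was stopped with PicoGreen/EDTA and read as dsDNA fluorescence.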
HEK293 cAMP cnt = counter-screen for TSH receptor agonists: cAMP in parental HEK293 cells | shares compounds with TSHR agonist | parental HEK293 CNG biosensor, cAMP membrane potential fluorescence | activity change, negative = inhibition, % at 32.9 µM | 150 tested, under 10 active | AID 953
An asterisk follows results filed as active; i = inactive; ? = inconclusive; . = no result given; ! = a repeat was not active; [ ] = dose if it differs, or a comment. Unless noted, the call rests on the fitted dose curve; in most records, active means well fitted curve in the direction sought with a large enough effect; inconclusive means small, poorly fitted or top-dose-only effect, or another doubt; inactive means no such curve, though single readings can be large; an effect the other way counts as inactive or inconclusive.

SMILES | BRCT PPI green | YjeE inh | HEK293 cAMP ctrl | BRCT inh red | TSHR agonist | Pol III holo inh | others
FC(F)(F)c1ccc(Cl)cc1 | 0% | i | 24% | 0% | 6% | -1%
O=C(Nc1ccccn1)NC12CC3CC(CC(C3)C1)C2 | -2% | i | 26% | -2% | 20µM* | -2% | HEK293 cAMP cnt=-9
CN(c1ccccc1)S(=O)(=O)c1cccc(C(=O)N2CCN(c3ccccn3)CC2)c1 | -3% | i | 16µM* | -1% | ? | -3%
CC(C)CC(=O)C[C@H](O)C(Cl)(Cl)Cl | -2%[15.4 µM] | i | 15%[11.4 µM] | 0%[15.4 µM] | -3%[11.4 µM] | 6%[11.4 µM]
C[C@@H]1[C@@H](C)N1C[C@H](O)Cn1ccnc1[N+](=O)[O-] (stereo not given in full) | 0%[15.4 µM] | i | 1%[11.4 µM] | -1%[15.4 µM] | -1%[11.4 µM] | 0%[11.4 µM]
C=C(CC1(C(C)NP(=O)(c2ccccc2)c2ccccc2)CC1)c1ccccc1 (stereo not given) | -2% | i | 16µM* | -3% | ? | -7%
CCn1c(C)c(C(=O)O)c2cc(OC)ccc21 | -2% | i | -7% | -1% | 0% | -4% | HEK293 cAMP cnt=6[25.6 µM]
CCC(=NCC1CCCO1)c1c(O)n(Cc2ccccc2)c(=O)[nH]c1=O (stereo not given) | 0% | i | 4% | 0% | 1% | 5% | HEK293 cAMP cnt=6[25.6 µM]
CCNC(=O)C1OC(n2cnc3c(N)ncnc32)C(O)C1O (stereo not given) | -2% | . | 0.63µM* | 0% | ? | .
O=C1C2CC=CCC2C(=O)N1SC(Cl)(Cl)Cl (stereo not given) | 1% | i | -44% | 0% | ? | 40µM*!
C[N+]1(C)CCO[C@@](O)(c2ccc(-c3ccc([C@]4(O)C[N+](C)(C)CCO4)cc3)cc2)C1 | -4% | i | 2% | -2% | 1% | -9%
CCOc1ccc2[nH]c(=O)c(CN(CCO)C3(c4nnnn4C4CCCCC4)CCCCC3)cc2c1 | -1% | i | 25µM* | -3% | ? | -8%
NC[C@@H]1O[C@@H](O[C@H]2[C@@H](O)[C@H](O[C@@H]3[C@H](O)[C@H](N)C[C@H](N)[C@H]3O[C@@H]3O[C@@H](CO)[C@H](O)[C@H](O)[C@@H]3N)O[C@H]2CO)[C@H](N)[C@H](O)[C@@H]1O | -2% | i | -4% | -2% | 1% | -3%
C=CCOC(=O)COc1cc(C)cc2oc(=O)c3c(c12)CCC3 | 3% | i | 5µM* | -1% | ? | -2%
CCN(CC)/[N+]([O-])=N/O | -1%[3.08 µM] | . | . | 1% | . | .
CC[C@@]12CCCN3CC[C@@]4(c5ccc(OC)c(O)c5N(C(C)=O)[C@H]4CC1)[C@H]32 | . | i | 5% | . | 4% | -6%
CCOC(=O)c1c(C)n(COCCO)c2ccc(O)cc12 | -1% | i | -3% | -4% | -1% | -7%

Bioassay records as filed in PubChem BioAssay.
